Laboratory results from PubChem BioAssay (Tox21).
Results filed as inconclusive are left out. The source made the active and inactive calls. Unless noted, calls follow the shape of the dose curve; as a rule, active = well fitted curve in the direction sought with a large enough effect in the repeat runs; inconclusive = weak or mixed curves; inactive = no such curve, though single readings can be large; an effect the other way counts as inactive or inconclusive.

What was measured:
[1] = qHTS assay to identify small molecule antagonists of the thyroid receptor (TR) signaling pathway (AID 743065); also: nearly all actives have a fitted effect of over 55% in size; also: potency is read from the fitted curve at half-maximal effect
Procedure, shortened: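 Antagonism measured as loss of luciferase signal in GH3 cells stably carrying a TRE-luciferase reporter, co-treated with compound and T3 (1 nM final) for 23.5 h at 37 C. Viability was read in the same well by CellTiter-Fluor.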

[2] = system: thyroid hormone receptor (rat, GH3 cells); assay: qHTS assay to identify small molecule agonists of the thyroid receptor (TR) signaling pathway (AID 743066; calls by dose curve)
[3] = molecular target: Aryl hydrocarbon receptor (Homo sapiens) (UniProt P35869); assay: qHTS assay to identify small molecule that activate the aryl hydrocarbon receptor (AhR) signaling pathway (AID 743085); also: nearly all actives have a fitted effect of over 15% in size; also: potency is read from the fitted curve at half-maximal effect;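 as to activation: HG2L7.5c1 human HepG2 liver cells with stably integrated DRE-driven firefly reporter; series mostly up to about 70 µM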
Procedure, shortened: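 AhR agonist activity is inferred from enhanced light output of a DRE-controlled firefly luciferase reporter in HepG2 cells, measured with ONE-Glo following 24 h treatment at 37C.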

[4] = qHTS assay to identify small molecule antagonists of the estrogen receptor alpha (ER-alpha) signaling pathway - cell viability counter screen (AID 743074; calls by dose curve;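 also: HEK293 cells carrying ER-alpha-UAS-bla reporter stimulated with 17beta-estradiol; nearly all actives have a fitted effect of over 45% in size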)
[5] = molecular target: Estrogen receptor (Homo sapiens) (UniProt P03372); assay: qHTS assay to identify small molecule agonists of the estrogen receptor alpha (ER-alpha) signaling pathway using the BG1 cell line (AID 743079); also: nearly all actives have a fitted effect of over 20% in size
Aromatase (Homo sapiens) = Aromatase (Homo sapiens) (UniProt P11511); assay: qHTS assay to identify aromatase inhibitors (AID 743083); also: nearly all actives have a fitted effect of over 55% in size; also: potency is read from the fitted curve at half-maximal effect
[6] = molecular target: Estrogen receptor (Homo sapiens) (UniProt P03372); assay: qHTS assay to identify small molecule antagonists of the estrogen receptor alpha (ER-alpha) signaling pathway (AID 743069; active = well fitted curve in the direction sought with a large enough effect in the signal ratio in the repeat runs, not every such curve was filed as active; the % refers to the signal ratio)
Procedure, shortened: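 Compound effects are measured against 17beta-estradiol stimulation in HEK293 cells with a UAS-controlled beta-lactamase reporter for ER-alpha. Exposure lasts 18 hr at 37C; LiveBLAzer B/G FRET substrate follows for 2 hr at room temperature.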

[7] = molecular target: Estrogen receptor (Homo sapiens) (UniProt P03372); assay: qHTS assay to identify small molecule agonists of the estrogen receptor alpha (ER-alpha) signaling pathway (AID 743075; calls by dose curve)
[8] = qHTS assay to identify small molecule antagonists of the estrogen receptor alpha (ER-alpha) signaling pathway using the BG1 cell line (AID 743080; calls by dose curve;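 also: BG1 cells stimulated with 17beta-estradiol alongside compound; series mostly up to about 70 µM; nearly all actives have a fitted effect of over 25% in size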)
Procedure, shortened: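 BG1-Luc-4E2 cells (endogenous full-length ER-alpha, stable 4×ERE-luciferase) were starved 5 days in phenol-red-free medium with 10% charcoal-stripped FBS, plated 24 h, then given compound plus 17beta-estradiol for 21.5 h at 37 C; ONE-Glo luminescence read after 30 min.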

[9] = qHTS assay to identify small molecule antagonists of the estrogen receptor alpha (ER-alpha) signaling pathway using the BG1 cell line - cell viability counter screen (AID 743081);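 also: compound given together with 17beta-estradiol as the ER stimulus; nearly all actives have a fitted effect of over 45% in size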; also: potency is read from the fitted curve at half-maximal effect
[10] = qHTS assay to identify aromatase inhibitors - cell viability counter screen (AID 743084);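 also: cells stimulated with testosterone during compound exposure; nearly all actives have a fitted effect of over 55% in size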; also: potency is read from the fitted curve at half-maximal effect
[11] = qHTS assay to identify small molecule that activate the aryl hydrocarbon receptor (AhR) signaling pathway - cell viability counter screen (AID 743086); also: nearly all actives have a fitted effect of over 45% in size; also: potency is read from the fitted curve at half-maximal effect
Procedure, shortened: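 Cytotoxicity counter screen: CellTiter-Fluor signal (30 min, 37 C) in 4000 HepG2 cells/well carrying the DRE-luciferase reporter, following 24 h compound exposure at 37 C.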

[12] = molecular target: Peroxisome proliferator-activated receptor gamma (Homo sapiens) (UniProt P37231); assay: qHTS assay to identify small molecule agonists of the peroxisome proliferator-activated receptor gamma (PPARg) signaling pathway (AID 743094; active = well fitted activation curve with a large enough effect in the signal ratio in the repeat runs, not every such curve was filed as active; the % refers to the signal ratio)
Procedure, shortened: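 Quantitative HTS agonist mode: stable HEK293H line with UAS-beta-lactamase reporter under PPARg control, 17 h compound exposure at 37C, fluorescence after 1 h FRET substrate loading at room temperature.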

[13] = molecular target: Peroxisome proliferator-activated receptor gamma (Homo sapiens) (UniProt P37231); assay: qHTS assay to identify small molecule antagonists of the peroxisome proliferator-activated receptor gamma (PPARg) signaling pathway (AID 743191; calls by dose curve; also: series mostly up to about 63 µM; nearly all actives have a fitted effect of over 30% in size)
Procedure, shortened: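 Beta-lactamase reporter under UAS control in HEK293H PPARg-bla cells; compound treatment 17 h at 37C. Read-out: fluorescence intensity after 1 h room-temperature incubation with LiveBLAzer B/G FRET substrate.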

[14] = qHTS assay to identify small molecule antagonists of the peroxisome proliferator-activated receptor gamma (PPARg) signaling pathway - cell viability counter screen (AID 743194); also: nearly all actives have a fitted effect of over 55% in size
Procedure, shortened: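 Viability was measured as CellTiter-Glo luminescence in GeneBLAzer PPARg UAS-bla HEK293H cells. These cells had been exposed 17 h at 37 C to compounds together with rosiglitazone at 50 nM final, with the beta-lactamase readout taken in the same wells.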

[15] = qHTS assay to identify small molecule agonists of the peroxisome proliferator-activated receptor delta (PPARd) signaling pathway - cell viability counter screen (AID 743211); also: nearly all actives have a fitted effect of over 55% in size; also: potency is read from the fitted curve at half-maximal effect
Procedure, shortened: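 qHTS cell viability: PPARd-bla HEK293H; 17 h cpd, 37C; CellTiter-Glo, luminescence at 30 min RT.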

[16] = molecular target: Peroxisome proliferator-activated receptor delta (Homo sapiens) (UniProt Q03181); assay: qHTS assay to identify small molecule agonists of the peroxisome proliferator-activated receptor delta (PPARd) signaling pathway (AID 743212; calls by dose curve)
Procedure, shortened: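 HEK293H UAS-bla reporter cells, human PPARd system; compounds delivered in DMSO after 5 h plating, then at 37 C. Beta-lactamase FRET read, 2 h RT substrate step.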

[17] = qHTS assay for small molecule agonists of the antioxidant response element (ARE) signaling pathway (AID 743202; active = well fitted activation curve with a large enough effect in the signal ratio in the repeat runs, not every such curve was filed as active; the % refers to the signal ratio)
Procedure, shortened: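 An ARE-responsive beta-lactamase gene stably integrated in HepG2 cells serves as reporter. After 5 h plating and 16 h compound incubation at 37 C, fluorescence of the B/G FRET substrate was measured.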

[18] = qHTS assay for small molecule agonists of the antioxidant response element (ARE) signaling pathway - cell viability counter screen (AID 743203; calls by dose curve; also: nearly all actives have a fitted effect of over 55% in size)
Procedure, shortened: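 Seeded at 2,000 cells/well, ARE-bla HepG2 cells were incubated 5 hrs before compound addition. After 16 hrs of treatment at 37C with 5% CO2, CellTiter-Glo reagent was added and luminescence read 30 min later.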

Measured: Potency

Chain of Peroxisome proliferator-activated receptor delta (Homo sapiens) (Q03181 whole entry, looked up): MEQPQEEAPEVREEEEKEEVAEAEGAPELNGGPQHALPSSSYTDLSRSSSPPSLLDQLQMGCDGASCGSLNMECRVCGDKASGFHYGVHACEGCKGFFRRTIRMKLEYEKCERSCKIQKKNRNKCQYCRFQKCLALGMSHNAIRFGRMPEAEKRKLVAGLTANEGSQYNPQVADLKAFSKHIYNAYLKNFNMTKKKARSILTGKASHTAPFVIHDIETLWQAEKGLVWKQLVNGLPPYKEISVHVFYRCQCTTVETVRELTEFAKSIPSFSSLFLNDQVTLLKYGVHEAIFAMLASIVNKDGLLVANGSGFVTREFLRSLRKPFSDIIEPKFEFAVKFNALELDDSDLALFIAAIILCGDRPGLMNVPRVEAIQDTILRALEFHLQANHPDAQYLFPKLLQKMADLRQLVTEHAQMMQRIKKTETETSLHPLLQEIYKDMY
Chain of Aromatase (Homo sapiens) (P11511 whole entry, looked up): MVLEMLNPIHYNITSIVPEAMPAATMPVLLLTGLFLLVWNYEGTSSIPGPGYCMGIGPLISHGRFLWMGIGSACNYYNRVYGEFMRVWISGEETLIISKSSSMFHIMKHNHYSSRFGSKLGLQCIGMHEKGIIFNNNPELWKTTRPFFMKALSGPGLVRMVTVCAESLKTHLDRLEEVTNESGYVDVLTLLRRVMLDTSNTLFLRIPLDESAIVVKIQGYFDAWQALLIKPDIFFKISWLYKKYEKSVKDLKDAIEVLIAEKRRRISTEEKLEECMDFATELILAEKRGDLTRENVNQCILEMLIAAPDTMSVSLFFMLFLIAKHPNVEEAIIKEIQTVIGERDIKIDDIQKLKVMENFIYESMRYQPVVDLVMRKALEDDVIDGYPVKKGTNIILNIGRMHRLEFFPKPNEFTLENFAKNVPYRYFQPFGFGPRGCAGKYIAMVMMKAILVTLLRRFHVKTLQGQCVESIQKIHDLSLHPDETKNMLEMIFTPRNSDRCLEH
Chain of Peroxisome proliferator-activated receptor gamma (Homo sapiens) (P37231 whole entry, looked up): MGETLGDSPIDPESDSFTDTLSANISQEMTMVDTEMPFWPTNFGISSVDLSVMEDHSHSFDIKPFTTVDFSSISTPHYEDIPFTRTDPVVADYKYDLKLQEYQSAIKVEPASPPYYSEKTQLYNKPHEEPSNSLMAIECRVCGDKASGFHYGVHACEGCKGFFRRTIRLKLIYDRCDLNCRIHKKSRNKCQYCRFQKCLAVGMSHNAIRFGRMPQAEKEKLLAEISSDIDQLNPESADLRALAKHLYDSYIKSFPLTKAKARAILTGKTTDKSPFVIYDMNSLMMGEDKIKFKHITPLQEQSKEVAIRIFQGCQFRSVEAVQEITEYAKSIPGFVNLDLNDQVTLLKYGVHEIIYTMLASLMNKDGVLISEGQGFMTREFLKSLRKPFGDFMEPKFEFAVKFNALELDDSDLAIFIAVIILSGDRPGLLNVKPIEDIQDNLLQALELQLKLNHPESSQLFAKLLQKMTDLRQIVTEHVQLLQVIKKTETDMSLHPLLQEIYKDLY
Chain of Estrogen receptor (Homo sapiens) (P03372 whole entry, looked up): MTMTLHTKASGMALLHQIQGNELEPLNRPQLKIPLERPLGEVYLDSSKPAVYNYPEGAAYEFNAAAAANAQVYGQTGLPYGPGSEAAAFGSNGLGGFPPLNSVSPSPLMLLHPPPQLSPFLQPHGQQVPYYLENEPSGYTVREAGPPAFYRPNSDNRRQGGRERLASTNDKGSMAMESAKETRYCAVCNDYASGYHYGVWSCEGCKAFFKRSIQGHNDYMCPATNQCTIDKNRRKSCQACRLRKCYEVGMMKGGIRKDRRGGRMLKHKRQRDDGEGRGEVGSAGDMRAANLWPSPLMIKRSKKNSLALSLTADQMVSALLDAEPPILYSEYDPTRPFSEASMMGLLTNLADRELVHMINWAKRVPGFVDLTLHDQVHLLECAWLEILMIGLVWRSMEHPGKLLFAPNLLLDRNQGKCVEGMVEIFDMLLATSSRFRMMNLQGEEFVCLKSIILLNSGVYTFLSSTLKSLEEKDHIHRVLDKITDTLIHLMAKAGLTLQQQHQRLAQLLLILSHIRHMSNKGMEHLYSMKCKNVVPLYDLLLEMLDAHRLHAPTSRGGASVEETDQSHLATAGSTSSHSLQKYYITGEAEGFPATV
Chain of Aryl hydrocarbon receptor (Homo sapiens) (P35869 whole entry, looked up): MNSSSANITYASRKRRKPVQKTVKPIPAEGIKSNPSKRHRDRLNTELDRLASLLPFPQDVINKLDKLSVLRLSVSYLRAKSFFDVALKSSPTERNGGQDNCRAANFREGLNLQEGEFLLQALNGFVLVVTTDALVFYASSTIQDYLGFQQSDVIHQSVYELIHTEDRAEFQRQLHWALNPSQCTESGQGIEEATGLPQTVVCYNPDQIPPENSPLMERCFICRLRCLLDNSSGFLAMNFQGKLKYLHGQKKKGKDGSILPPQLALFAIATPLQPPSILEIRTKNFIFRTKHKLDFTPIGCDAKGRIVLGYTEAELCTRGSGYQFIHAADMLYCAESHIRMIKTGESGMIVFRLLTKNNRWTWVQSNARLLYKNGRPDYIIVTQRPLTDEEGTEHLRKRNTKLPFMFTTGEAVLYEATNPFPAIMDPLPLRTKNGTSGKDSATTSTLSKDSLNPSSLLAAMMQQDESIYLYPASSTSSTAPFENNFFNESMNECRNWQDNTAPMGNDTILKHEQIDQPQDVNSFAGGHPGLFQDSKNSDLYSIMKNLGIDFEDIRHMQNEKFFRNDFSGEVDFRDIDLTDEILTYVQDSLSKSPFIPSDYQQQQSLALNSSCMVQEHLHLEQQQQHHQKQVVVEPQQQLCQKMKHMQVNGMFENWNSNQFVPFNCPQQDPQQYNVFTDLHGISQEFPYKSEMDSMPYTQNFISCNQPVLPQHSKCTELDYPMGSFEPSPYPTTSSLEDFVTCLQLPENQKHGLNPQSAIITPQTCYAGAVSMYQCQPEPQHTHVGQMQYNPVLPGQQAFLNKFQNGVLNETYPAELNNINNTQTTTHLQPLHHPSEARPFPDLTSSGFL

CCCCCCCC1CCC(=O)O1 (configuration not stated)
inactive: [1] | [2] | [3]

O=C1c2ccccc2-c2n[nH]c3cccc1c23
active: [1] 11.9 µM | [3] 29.8 µM
inactive: [2] | [4] | [5] | Aromatase (Homo sapiens)

COc1ccc(/C=N/NC(=O)c2ccncc2)c(C(=O)O)c1OC
inactive: [2] | [6] | [4] | [7] | [5] | [8] | [9] | Aromatase (Homo sapiens) | [10] | [11] | [12]
active: [3] 11.9 µM

O=C(O)[C@H]1CN(C/C=C/P(=O)(O)O)CCN1
inactive: [1] | [2] | [4] | [9] | Aromatase (Homo sapiens) | [10] | [11]

C=CC[N@@+]12CC[C@@]34c5ccccc5N5/C=C6/[C@H]7C[C@H]8[C@@]9(CC[N@@+]8(CC=C)C/C7=C/CO)c7ccccc7N(/C=C(/[C@@H](C[C@@H]31)/C(=C\CO)C2)[C@H]54)[C@@H]69
inactive: [1] | [2] | [4] | Aromatase (Homo sapiens) | [10] | [3] | [11] | [12]

c1ccc(-n2cnnn2)cc1
inactive: [1] | [2] | [4] | [9] | Aromatase (Homo sapiens) | [10] | [11] | [12]

Oc1ccc(Cl)cc1C1CCCC1
inactive: [2] | [4] | [7] | [8] | [9] | [10] | [11] | [12] | [13] | [14] | [15] | [16]

COc1cc2c(cc1OC)[C@@H](Cc1cc(OC)c(OC)c(OC)c1)[N+](C)(CCCOC(=O)CC/C=C/CCC(=O)OCCC[N+]1(C)CCc3cc(OC)c(OC)cc3[C@H]1Cc1cc(OC)c(OC)c(OC)c1)CC2 (some centres not stated)
inactive: [4] | [9] | Aromatase (Homo sapiens) | [10] | [11]

c1ccc(-c2ccc(C(c3ccccc3)n3ccnc3)cc2)cc1 (configuration not stated)
inactive: [4] | [5] | [8] | [9] | [10] | [11] | [12] | [16]
active: Aromatase (Homo sapiens) 0.75 µM | [3] 1.06 µM | [15] 29.8 µM

CC(O)(c1ccc(Cl)cc1)c1ccc(Cl)cc1
active: Aromatase (Homo sapiens) 61.1 µM
inactive: [2] | [4] | [7] | [5] | [9] | [3] | [11] | [14] | [16]

O=C1CCC/C=C\CCCCCCCCCC1
active: Aromatase (Homo sapiens) 30.6 µM
inactive: [2] | [4] | [9] | [10] | [3] | [11] | [14] | [17] | [18] | [15] | [16]

CS(=O)(=O)c1ccc([C@@H](CC2CCCC2)C(=O)Nc2cnccn2)cc1Cl
inactive: [2] | Aromatase (Homo sapiens) | [3]

Cc1cn([C@H]2C[C@H](O)[C@@H](CO)O2)c(=O)[nH]c1=O
inactive: [4] | [7] | [5] | [8] | [9] | Aromatase (Homo sapiens) | [10] | [3] | [11] | [12]

CN1[C@@H](CC(=O)c2ccccc2)CCC[C@H]1C[C@H](O)c1ccccc1
inactive: [2] | [4] | [7] | [5] | [8] | Aromatase (Homo sapiens) | [3] | [11] | [12]

c1ccc2occc2c1
inactive: [2] | [6] | [7] | [5] | [8] | [9] | [12]
active: Aromatase (Homo sapiens) 68.6 µM | [10] 68.6 µM

CCCn1c(=O)[nH]c(=O)c2[nH]cnc21
inactive: [4] | [9] | [11]

CC1(C)S[C@@H]2[C@H](NC(=O)[C@@H](NC(=O)N3CCNC3=O)c3ccccc3)C(=O)N2[C@H]1C(=O)O
inactive: [6] | [4] | [7] | [5] | [8] | [9] | Aromatase (Homo sapiens) | [10] | [3] | [11] | [12]

O=C1CC[C@@H](C(=O)N[C@H]2C[C@@H]2c2ccccc2)N1
inactive: [6] | [4] | [7] | [5] | [8] | [9] | Aromatase (Homo sapiens) | [10] | [3] | [11] | [12]

CN(C)CCC(O)(c1ccccc1)c1ccccc1Cl (configuration not stated)
inactive: [2] | [6] | [4] | [7] | [5] | [8] | Aromatase (Homo sapiens) | [10] | [3] | [12]

CC(C)(S)C(=O)N[C@@H](CS)C(=O)O
inactive: [4] | [9] | Aromatase (Homo sapiens) | [10] | [3] | [11] | [12]

CC[N+](CC)(CC)CCC(O)(c1ccccc1)C1CCCCC1 (configuration not stated)
inactive: [4] | Aromatase (Homo sapiens) | [10] | [3] | [11] | [12]

CCN(CC)CC#CCOC(=O)C(O)(c1ccccc1)C1CCCCC1 (configuration not stated)
active: [9] 9.44 µM | [10] 11.9 µM | [11] 18.8 µM
inactive: [2] | [4] | Aromatase (Homo sapiens) | [3]

COc1ccc2ccccc2c1
inactive: [2] | Aromatase (Homo sapiens)

Cc1cc(CC(C)CC(C)(C)C)n(O)c(=O)c1 (configuration not stated) (tested in a mixture with another compound)
active: Aromatase (Homo sapiens) 13.3 µM
inactive: [9] | [3] | [11] | [12]
